# Only some compounds are listed: those with a hit (about 1.1% of all), similar ones and a draw of the others.
# SRC1 inh: SRC1 coactivator transcriptional activity inhibitors, primary screen, cell-based, luminescence. Nuclear receptor coactivator 1 (Homo sapiens), Q15788. HEK293 GAL4-SRC1 luciferase reporter. inhibition, % at 3.6 µM. hit rate 0.12% among 360,000;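 active = inhibition above the campaign mean plus 3 SD, with each screening campaign given its own cutoff, cut at about 60% in these data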;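 also: 0% = DMSO treated cells and 100% = gossypol at 36 µM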
# SRC3 inh: SRC3 coactivator transcriptional activity inhibitors, primary screen, cell-based, luminescence; Nuclear receptor coactivator 3 (Homo sapiens), Q9Y6Q9; HEK293 GAL4-SRC3 luciferase reporter; inhibition, % at 3.6 µM; hit rate 0.17% among 360,000; AID 588352, 2011;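 active = inhibition above a per-campaign cutoff, the mean of all compounds plus 3 SD, cut at about 60% in these data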;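 also: 0% = DMSO-treated cells and 100% = gossypol-treated cells at 36 µM; higher means less SRC3-driven luciferase light from the GAL4 reporter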
# NR5A2 inv ag: LRH-1 (NR5A2) inverse agonists, primary screen, cell-based, luminescence, HEK293T, StAR-luciferase reporter; inhibition, % at 3.6 µM; hit rate 0.13% among 360,000; Nuclear receptor subfamily 5 group A member 2 (Homo sapiens), O00482; LRH-1 transfected, 24 h;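 active = inhibition above the mean inhibition of all tested compounds plus 3 SD, cut at about 73% in these data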;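 also: 0% = DMSO wells and 100% = reporter-only cells lacking LRH-1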
# SRC2 inh: inhibition of GAL4-SRC2 driven luciferase reporter, primary screen, SRC2 inhibitor project, cell-based, luminescence | HEK293 GAL4-SRC2 luciferase reporter | inhibition, % at 9 µM | hit rate 0.17% among 370,000 | AID 651957, 2012;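 active = inhibition above the mean inhibition of all tested compounds plus 3 SD, set per campaign, cut at about 52% in these data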;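 also: 0% = DMSO treated cells and 100% = cells given Gossypol at 36 µM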
# NR2F2 inh: NR2F2 transcriptional activity inhibitors, primary screen, cell-based, luciferase reporter, HEK293T, luminescence; inhibition, % at 8.6 µM; HEK293T NGFI-A luciferase reporter; hit rate 0.7% among 370,000; AID 686940, 2013; COUP transcription factor 2 (Homo sapiens), P24468;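 active = inhibition above a per-plate cutoff, mean inhibition of test wells between control levels plus 3 SD, cut at about 38% in these data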;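 also: cells cotransfected with COUP-TFII expression vector driving the NGFI-A reporter; 0% = median of COUP-TF2 test wells and 100% = reporter-only cells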
# Target sequence (P24468 whole entry, looked up): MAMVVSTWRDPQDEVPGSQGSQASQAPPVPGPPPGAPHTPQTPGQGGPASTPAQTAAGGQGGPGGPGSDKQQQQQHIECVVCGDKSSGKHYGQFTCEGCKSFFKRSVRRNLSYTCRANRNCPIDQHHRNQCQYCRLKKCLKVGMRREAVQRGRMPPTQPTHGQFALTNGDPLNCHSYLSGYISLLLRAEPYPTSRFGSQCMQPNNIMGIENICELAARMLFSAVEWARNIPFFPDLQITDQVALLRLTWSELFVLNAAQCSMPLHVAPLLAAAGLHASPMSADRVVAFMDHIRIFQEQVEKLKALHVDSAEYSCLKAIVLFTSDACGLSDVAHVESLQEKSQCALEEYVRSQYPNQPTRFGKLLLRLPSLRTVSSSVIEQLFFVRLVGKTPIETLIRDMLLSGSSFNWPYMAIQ
# GalR3 antagonist: GalR3 antagonists in HEK293 cells, primary screen, cell-based, fluorescence readout; hit rate 0.44% among 360,000; inhibition, % at 3 µM; HEK293 GalR3-CNG cAMP membrane potential fluorescence; galR3 body fused to GalR1 C-terminus; Galanin receptor type 3 (Homo sapiens), O60755; AID 651719, 2012;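 active = inhibition above the screen-wide average plus 3 SD, cut at about 13% in these data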;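 also: forskolin and galanin both at EC90 stimulate the cells; cAMP rise reported by CNG channel membrane potential dye signal; 0% = forskolin plus galanin with DMSO and 100% = forskolin alone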
# GalR3 antag conf: GalR3 antagonist hit confirmation, cell-based, fluorescence, triplicate. HEK293 GalR3 CNG cAMP biosensor, membrane potential fluorescence; galR3 fused to GalR1 carboxy tail; challenged with forskolin and galanin at EC90. shares compounds with GalR3 antagonist. hit rate 59% among 1,600. AID 652245, 2013. inhibition, % at 3 µM;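 active = inhibition above the primary screen's cutoff, the mean inhibition of all screened compounds plus 3 SD, cut at about 13% in these data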;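 also: 0% = forskolin plus galanin and 100% = forskolin alone with DMSO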
# HEK-CNG parental: nonspecific cAMP agonists in parental HEK-CNG cells, counter-screen for GalR3 antagonist project, cell-based, fluorescence, high throughput. shares compounds with GalR3 antagonist. HEK293-CNG parental cells, cAMP membrane potential fluorescence; normalised: DMSO wells 0%, forskolin wells 100%. activation, % at 3 µM. hit rate 10% among 1,600. AID 652268, 2013; in the data active = activation above about 1.3%
# * marks the source's active call; other numbers are inactive results; nt = no result shown.
SMILES,SRC1 inh,SRC3 inh,NR5A2 inv ag,SRC2 inh,NR2F2 inh,GalR3 antagonist,GalR3 antag conf,HEK-CNG parental
CCSc1nsc(NC(=O)Nc2cccc(F)c2)n1,22,45,23,10,34,69*,28*,-1
COc1ccc(Cl)c(-c2cc(C(=O)Nc3ccc(C)c(NS(C)(=O)=O)c3)[nH]n2)c1,-7,-2,21,19,25,-7,nt,nt
Nc1ccc(C(=O)c2cccs2)cn1,-14,5,10,-9,13,-11,nt,nt
COc1ccc(C2=Nn3c(nnc3C3CCCCC3)SC2)cc1OC,-64,-34,18,-30,-87,49*,48*,1
CCc1cc2c3c(c1)C(C)CC(C)(C)N3C(=O)/C2=C1\SC(=O)NC1=O (stereo not drawn),-11,3,-11,3,18,-3,nt,nt
Cn1c(C(=O)N2CCN(c3nc4ccccc4s3)CC2)cc2sccc21,-12,21,-2,10,4,-5,nt,nt
O=c1[nH]cccc1-c1nc2ccccc2n1Cc1ccc(F)cc1,3,-10,-6,-6,-14,87*,-3,-1
Cc1c(NC(=O)C2CCCN(S(=O)(=O)c3ccc(Br)s3)C2)c(=O)n(-c2ccccc2)n1C (stereo not drawn),nt,nt,nt,-7,-10,nt,nt,nt
COCCN1Cc2cccc(C(=O)Nc3cc(OC)ccc3OC)c2C1=O,-1,-6,23,-1,-6,45*,52*,0
CC(=O)COc1ccc2cc(-c3ccccc3)c(=O)oc2c1,-112,-114,-74,-102,-46,-12,nt,nt
COc1ccc(C(=O)Nc2ccc3nc(N4CCOCC4)sc3c2)cc1OC,-26,5,9,-5,10,-5,nt,nt
COc1ccc(/C=N/NC(=O)C(C)Sc2ccccn2)cc1[N+](=O)[O-] (stereo not drawn),2,15,-1,11,-5,19*,3,0
CC(C)C[C@H]1COc2cc(Br)ccc2S(=O)(=O)N1Cc1cn(Cc2ccc(Br)cc2)nn1,nt,nt,nt,-18,12,nt,nt,nt
CN(CC(=O)Nc1ccccc1Cl)C(=O)c1cccc(S(=O)(=O)N2CCN(c3ccc(F)cc3)CC2)c1,4,11,28,19,30,-7,nt,nt
CN1CCN(Cc2c(O)ccc3occ(C(=O)c4ccccc4)c23)CC1,1,6,-3,-19,16,-2,nt,nt
Fc1cc2ncn(Cc3ccccc3)c2cc1F,-14,13,6,-9,-21,nt,2,0
O=C(NCCN1C(=O)S/C(=C\c2ccc(OC(F)F)cc2)C1=O)c1cnccn1,-2,16,42,22,-9,15*,6,1
N#C/C(=C\c1cc2c(cc1Br)OCO2)c1ccc(C(=O)O)cc1,-5,-12,1,29,-12,17*,1,1.2*
Cc1cccc(N(Cc2ccccc2)C(=O)CCl)c1,2,26,33,60*,10,2,nt,nt
CCCCC(=O)NNC(=S)NC(=O)c1ccc(C)cc1,-13,4,-18,-10,-19,0,nt,nt
O=C(NC(Nc1ncc(S(=O)(=O)c2ccc([N+](=O)[O-])cc2)s1)(C(F)(F)F)C(F)(F)F)c1ccc(Cl)cc1,14,14,-8,11,25,73*,41*,0
COc1ccc(-c2nc(C#N)c(NC(C)c3ccccc3)o2)cc1OC (stereo not drawn),-9,2,-5,-15,-13,20*,39*,0
COc1ccc(NC(=O)COc2nc3ccccc3nc2N2CCOCC2)c(OC)c1,-4,17,3,-15,-1,14*,8,0
O=C(Oc1ccc(Br)cc1C(=O)/C=C/c1ccccc1F)c1ccco1,-9,3,11,-7,8,24*,12,0
COc1ccc(C(=S)N2CCCCCC2)cc1,-10,-12,4,3,-14,13*,0,0
SMILES,SRC1 inh,SRC3 inh,NR5A2 inv ag,SRC2 inh,NR2F2 inh,GalR3 antagonist,GalR3 antag conf,HEK-CNG parental
COc1ccc(N2CCN(CCCNC(=O)COc3ccc(F)cc3)CC2)cc1,nt,nt,nt,-3,13,nt,nt,nt
FC(F)(F)c1ccccc1Cc1c(-c2ccco2)nc2c3ccccc3ccn12,nt,nt,nt,-31,-5,19*,35*,1
O=C(COc1cc(Cl)c(Cl)cc1Cl)Nc1ccncc1,-4,-5,11,-15,-28,13*,9,0
N#CC(C#N)C(c1ccsc1)c1c(-c2ccccc2)[nH][nH]c1=O (stereo not drawn),-15,-1,18,3,3,14*,17*,2.8*
Cc1ccc(-n2ncc3c(SCc4cccc(C)c4)ncnc32)cc1,-23,-29,-44,-24,-20,1,nt,nt
Nc1cc(=O)[nH]c(SCC(=O)NCC2CCCO2)n1 (stereo not drawn),-9,2,-17,-4,-9,13*,-4,0
CC1CCCCN1c1ncnc(N)c1[N+](=O)[O-] (stereo not drawn),45,43,5,43,37,0,nt,nt
CC(C)(C)c1ccc(-c2nnc(SCC(=O)Nc3ccc(S(=O)(=O)Nc4nccs4)cc3)n2Cc2ccco2)cc1,nt,nt,nt,-6,2,nt,nt,nt
N#C/C(=C/c1cn(-c2ccccc2)nc1-c1cccc(S(=O)(=O)N2CCCC2)c1)C(=O)NCc1ccco1,7,11,-25,-36,28,14*,23*,1
O=C(NN=C(c1ccccc1)c1ccccn1)c1ccccc1,41,45,16,32,-13,13*,39*,1
COC(=O)[C@H]1C[C@@]2(n3ccc4ccccc43)c3ccccc3N(S(=O)(=O)c3ccccc3)[C@H]2N1C(=O)CNC1CCCCC1,nt,nt,nt,19,0,nt,nt,nt
C=CCNc1nc2c(c(=O)n(C)c(=O)n2C)n1CCCCCC,13,27,46,4,61*,41*,83*,0

# Screening data deposited in PubChem BioAssay by The Scripps Research Institute Molecular Screening Center.
